# Experimental data reported in PubChem BioAssay (NCATS).
# Records with an inconclusive call do not appear. A call without a number means that no potency is given here. Active and inactive are the calls of the source. Calls come from the whole dose curve; as a rule, active = well fitted curve in the direction sought with a large enough effect; inconclusive = small, poorly fitted or top-dose-only effect, or another doubt; inactive = no such curve, though single readings can be large; an effect the other way counts as inactive or inconclusive.
# Key:
# [1] = target: Aldehyde dehydrogenase, mitochondrial (Homo sapiens) (UniProt P05091); assay: qHTS for Inhibitors of the Aldehyde Dehydrogenase Family (ALDH2) Primary screen (AID 2061308); note: nearly all actives have a fitted effect of over 55% in size
# [2] = target: Retinaldehyde dehydrogenase 3 (Homo sapiens) (UniProt P47895); assay: qHTS for Inhibitors of the Aldehyde Dehydrogenase Family (ALDH1A3) Primary screen (AID 2061315)
SMILES,Potency [1],Potency [2]
Cc1ccc(-c2cc(C(=O)Nc3ccc(C(=O)O)cc3)c3ccccc3n2)cc1C,inactive,inactive
COc1ccc(OC)c(Nc2nn3c(=O)c4ccccc4nc3s2)c1,inactive,inactive
Fc1cc(-c2nc(Nc3ccc(F)c(F)c3)c3ccccc3n2)ccn1,inactive,inactive
C=C1C(=O)O[C@@H]2C[C@@]3(C)CCCC(=C)[C@]3(O)C[C@H]12,inactive,inactive
O=C(NCCc1nc2ccccc2n1CCOc1cccc([N+](=O)[O-])c1)C1CCCCC1,inactive,inactive
Cn1c2cc(Br)sc2c2cnn(Cc3ccc(F)cc3F)c(=O)c21,inactive,inactive
CCCCN1C(=O)c2ccccc2NC1c1ccc(OC)c(COc2c(C)cc(NC(C)=O)cc2C)c1 (centres undefined),inactive,inactive
COC(=O)c1ccc(N2CCN(S(=O)(=O)c3ccc4c(c3)CC(=O)N4)CC2)cc1,inactive,inactive
Cc1nc2cc(C(=O)NCc3ccccn3)nn2c(C)c1Cc1cccc(Cl)c1,inactive,inactive
COCCNc1nc(C)nc2c1nc(-c1ccccc1)n2CC1CCN(C)CC1,inactive,inactive
COc1cc(F)c(S(=O)(=O)N2CCN(S(=O)(=O)c3ccc(NC(C)=O)cc3)CC2)c(F)c1,inactive,inactive
C=C1C(=O)OC2/C=C(\COC(C)=O)CC/C=C(\C=O)CC(OC(=O)C(C)CC)C12 (centres undefined),inactive,inactive
O=[S+]([O-])(c1ccc2c(c1)OCCO2)N1CCN([S+](=O)([O-])c2cc(Cl)ccc2F)CC1,inactive,inactive
CS(=O)(=O)c1ccc(C(=O)OCC(=O)N2CCC(c3ccccc3)CC2)cc1[N+](=O)[O-],inactive,inactive
CCCn1c(-c2ccc(F)cc2)nc2c(NC(C)CCCN(CC)CC)nc(C)nc21 (centres undefined),inactive,inactive
C=C(C)C(=O)OC1[C@@H]2C(=C)C(=O)O[C@@H]2C[C@@H](C)[C@@H]2C=CC(=O)[C@@]12C (some centres undefined),inactive,inactive
CC(C)(N)C(=O)Nc1ccc(Cl)cc1C(=O)c1ccc[nH]1,inactive,inactive
C/C=C\C1=CCCC1Nc1ncnc2ccc(-c3c(C)noc3C)cc12 (centres undefined),inactive,inactive
CC(C)(C)OC(=O)NCc1nnc(-c2cc3ccccc3[nH]2)o1,inactive,inactive
O=c1[nH]ccc2nc(-c3ccc(CN4CCC(c5nc(-c6ccccn6)n[nH]5)CC4)cc3)c(-c3ccccc3)cc12,inactive,inactive
CC(C)c1ccccc1-c1ncc(F)c(NCc2ccc(-c3ccn[nH]3)cc2)n1,inactive,inactive

SMILES,Potency [1],Potency [2]
COc1ccc(-c2ccc3nnc(-c4ccccc4OC)n3n2)cc1OC,inactive,inactive
N#Cc1nc(Nc2cc(F)cc(F)c2)c2ncn(CCN3CCCC3)c2n1,inactive,inactive
Cc1cc(OCCCSc2nc(-c3ccc(C(C)(C)C)cc3)nc3cc(=O)[nH]n23)ccc1Cl,inactive,inactive
O=c1[nH]c2ccc(S(=O)(=O)N3CCN(S(=O)(=O)c4ccc5c(c4)OCCO5)CC3)cc2[nH]c1=O,inactive,inactive
CC(C)c1ccccc1-c1ncc(F)c(NCc2ccc(-n3ccnn3)cc2)n1,inactive,inactive
Cc1cccc(-n2cnc3cc(C(=O)N4CCN(C)CC4)ccc32)c1,inactive,inactive
CC(=O)c1ccc(NC(=O)c2cnn3c(C)cc(C)nc23)cc1,inactive,inactive
O=C1Nc2ccccc2/C1=C\c1ccc(O)cc1,inactive,inactive
O=S(=O)(NCCNc1nc(-c2ccco2)nc2ccccc12)c1ccccc1,inactive,inactive
Cc1cc(NC(=O)Nc2cccc(-c3ccncc3)n2)ccc1Cl,inactive,inactive
O=C(/C=C/c1ccc(Cl)cc1)Nc1cccc([S+](=O)([O-])Nc2ccccc2F)c1,inactive,inactive
c1ccc2c(Nc3nnc(-c4ccncc4)s3)cccc2c1,inactive,inactive
Cc1cc(C)nc(NC(=S)N2CCN(c3cccc(C#N)c3)CC2)c1,inactive,inactive
FC(F)(F)c1ccccc1-c1nc(NCc2ccccc2)c2ccccc2n1,inactive,inactive
Oc1ccc(CNc2nccc3ccccc23)c2cccnc12,inactive,inactive
O=C(Nc1ccc(-c2nc3ccccc3[nH]2)cc1)c1ccc(Cl)c(Cl)c1,inactive,inactive
COc1cc(Cl)ccc1C(=O)Nc1nc(-c2ccccc2)cs1,inactive,inactive
CCCCCCNC(=O)Nc1nnc(-c2ccncc2)s1,inactive,inactive
COc1cc(-c2no[n+]([O-])c2C#N)cc(OC)c1OC,inactive,inactive
N[C@H]1CCN(c2cnc3c(O)ccc(C(=O)O)c3c2)C1,inactive,inactive
CC(C)(C)OC(=O)Cc1nnc(-c2nc3ccccc3[nH]2)o1,inactive,inactive

SMILES,Potency [1],Potency [2]
C/C=C/C(=O)OC1/C=C/C(O)C(OC(C)=O)CCC(=O)OC1C (centres undefined),inactive,inactive
Cc1cccc(-c2ccc(=O)n(CC(=O)NCCc3ccccc3)n2)c1,inactive,inactive
CCCCCC1CCC(C(=O)Nc2ccc(S(=O)(=O)Nc3nccs3)cc2)CC1 (centres undefined),inactive,inactive
COc1ccc(C(=O)Nc2ccc(-c3nc4ccccc4[nH]3)cc2)cc1Br,inactive,inactive
O=C1Nc2ccccc2/C1=C\c1cc(Br)c(O)c(Br)c1,inactive,inactive
CC(C)(C)c1ccccc1Nc1nc(C#N)nc(NC2CCCC2)n1,inactive,inactive
Cc1ccc(NS(=O)(=O)c2ccc3c(c2)CCCC(=O)N3)cc1C,inactive,inactive
CC(=O)Nc1oc(-c2cccc3ccccc23)nc1C#N,inactive,inactive
O=S(=O)(c1ccc2c(c1)OCCO2)N1CCN(S(=O)(=O)c2c(F)cccc2F)CC1,inactive,inactive
O=C(/C=C/c1c(F)c(F)c(F)c(F)c1F)Nc1cccc([S+](=O)([O-])Nc2ccccc2F)c1,inactive,inactive
Nc1cc(NC(=O)Nc2nnc(-c3ccncc3)s2)ccc1Cl,inactive,inactive
CC(C)c1nc(Nc2nc3ccccc3o2)nc2c1CCCC2,inactive,inactive
CCN(CC)CCCC(C)n1c(-c2ccccc2)nc2c(NCCOC)nc(C)nc21 (centres undefined),inactive,inactive
COc1cccc(C2c3c(ncn(-c4cccc(C#N)c4)c3=N)Oc3ccc4ccccc4c32)c1 (centres undefined),inactive,inactive
O=S(=O)(c1cccc(F)c1)N1CCN(S(=O)(=O)c2ccc3c(c2)OCCO3)CC1,inactive,inactive
O=C(Nc1ccc(-n2cncn2)c(F)c1)Nc1nnc(-c2ccncc2)s1,inactive,inactive
CCCN(Cc1cccs1)c1ncnc2ccc(-c3ccc4c(c3)OCO4)cc12,inactive,inactive
O=C(O)c1ccc(CSc2nnc(-c3cccc([S+](=O)([O-])NC4CCCC4)c3)n2-c2ccccc2)cc1,inactive,inactive
COc1ccc(N2C[C@]34C=C[C@H](O3)C(C(=O)O)C4C2=O)cc1OC (some centres undefined),inactive,inactive
O=C1CCCC2=C1C(c1ccc(F)cc1)N=C(Nc1nc3ccccc3o1)N2 (centres undefined),inactive,inactive
CC(C)Oc1cccc(-c2csc(N3CCC(C(N)=O)CC3)n2)c1,inactive,inactive

SMILES,Potency [1],Potency [2]
CC(C)(C)NC(=O)N1CCC(C(=O)Nc2ccc([S+](=O)([O-])Nc3nccs3)cc2)CC1,inactive,inactive
O=C(/C=C/c1ccc(OC(F)(F)F)cc1)Nc1cccc([S+](=O)([O-])Nc2ccccc2F)c1,inactive,inactive
CC(=O)NC1CCN(c2nc(-c3ccc(Br)cc3)cs2)CC1,inactive,inactive
C[C@H]1CN(S(=O)(=O)c2ccc3c(c2)OCCO3)CCN1S(=O)(=O)c1c(F)cccc1F,inactive,inactive
Cc1nnc(-c2cnn(C)c2N)n1CCCc1ccccn1,inactive,inactive
Cc1cc2c(s1)c1cnn(Cc3ccccc3F)c(=O)c1n2C,inactive,inactive
O=C(Nc1ccc(Cl)c(Cl)c1)N1CCN(c2ccncc2)CC1,inactive,inactive
CC(C)(C)OC(=O)N[C@@H](Cc1ccc(OS(=O)(=O)c2cccc3cnccc23)cc1)C(=O)N1CCCN(C(=O)OC(C)(C)C)CC1,inactive,inactive
O=[N+]([O-])c1ccc(CSc2nc3ncc(Br)cc3[nH]2)cc1,inactive,inactive
NC(=O)C1CCN(c2nc(-c3ccc(OCc4ccccc4)cc3)cs2)CC1,inactive,inactive
Cc1cccc(NS(=O)(=O)c2ccc3c(c2)CCC(=O)N3)c1,inactive,inactive
CC/C(C)=C/C(=O)OC1C(OC2(C)CCC3C(C4C(C)CCC42)C3(C)C)OC(C)C(O)C1O (centres undefined),inactive,inactive
O=C(COC(=O)CNC(=O)c1ccccc1)Nc1ccccc1Cl,inactive,inactive
Cc1ccc(-c2ccc(=O)n(CC(=O)N(C)[C@H](C)c3ccccc3)n2)cc1,inactive,inactive
COc1cc(F)c(S(=O)(=O)N2CCN(S(=O)(=O)c3cccc(NC(C)=O)c3)CC2)c(F)c1,inactive,inactive
CC1(C)CC[C@]23CO[C@@]4(CCC5[C@@]6(C)CC[C@H](O[C@@H]7OC[C@H](O[C@@H]8O[C@H](CO)[C@@H](O)[C@H](O)[C@H]8O[C@@H]8OC[C@@H](O)[C@H](O)[C@H]8O)[C@H](O)[C@H]7O[C@@H]7O[C@H](CO)[C@@H](O)[C@H](O)[C@H]7O)[C@@](C)(CO)C6CC[C@@]5(C)[C@]4(C)C[C@H]2O)[C@@H]3C1 (some centres undefined),inactive,inactive
CC(=O)Nc1nc(C)c(-c2nc(N3CCCC(O)C3)no2)s1 (centres undefined),inactive,inactive
O=C1NC2=C(C(=O)CCC2)C(c2ccccc2Cl)N1 (centres undefined),inactive,inactive
CC[C@H](C)[C@H](NC(=O)[C@H]([C@@H](C)CC)N(C)C(C)=O)C(=O)N[C@H](C(=O)N[C@@H](CC(C)C)C(=O)[C@@]1(C)CO1)[C@@H](C)O,inactive,inactive
